The structures appear in SMILES notation. Out of some 1,200 compounds screened, about 600 (50%) were called active. The set was probably picked from earlier hits. This is one part of the list. Potency and affinity values are given separately. Unmarked numbers belong to inactive results. Rule as the data show it: active = inhibition above about 42%; inactive = the rest.

The target of this assay is SUMO-conjugating enzyme UBC9 (Homo sapiens) (UniProt P63279). Nature of the assay: SUMOylation inhibitor hit validation, confirmation, SUMOylation inhibitor project, biochemical, AlphaScreen (AID 2018). Particulars: AlphaScreen in vitro SUMOylation assay; at 35 µM; stronger effect = higher value. On the technique in general: In Alpha technology, singlet oxygen from a donor bead excites a nearby acceptor bead.
Chain of SUMO-conjugating enzyme UBC9 (Homo sapiens) (P63279 whole entry, looked up): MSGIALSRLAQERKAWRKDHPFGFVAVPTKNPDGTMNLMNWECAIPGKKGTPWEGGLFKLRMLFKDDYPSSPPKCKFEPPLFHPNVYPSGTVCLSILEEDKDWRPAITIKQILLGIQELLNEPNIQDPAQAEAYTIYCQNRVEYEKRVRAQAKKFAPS
As usually defined, the inhibition is the drop in the measured response relative to a control, in per cent. For `CN(C)/C=N/c1nc2nccc(-c3cccc(Cl)c3)n2n1`, the inhibition was -11.7%.

Take `CCOc1cc2c(C#N)c(N3CCNCC3)nc(N)c2c(N)n1`: the inhibition is 18.3%.

Turning to `O=C(Cn1nnc2ccccc21)NCc1ccccc1`, the inhibition is 4.8%.

Regarding `Cc1cc2c(NC(=O)Nc3ccc(C(C)(C)C)cc3)cccc2nn1`, the inhibition was 15.3%.

`CCOC(=O)NC(=O)COC(=O)c1ccc(O)cc1`: the inhibition was 24.8%.

On to `CN(C(=O)CSc1nnc(NCc2ccccc2)s1)C1CCS(=O)(=O)C1` (stereo not drawn), for which the inhibition was 12.1%.

In the case of `O=C1C2C3C=CC(C4CC34)C2C(=O)N1CCc1ccccc1` (stereo not drawn), the inhibition was -31.9%.

`Cc1ccc(N2CSC3=C(C#N)C(c4cccs4)CC(=O)N3C2)cc1` (stereo not drawn): the inhibition is 38.3%.

With `O=[N+]([O-])c1cccc2cn[nH]c12`, the inhibition was -0.5%.

As to `Cc1ccc(-c2[nH]ncc2/C=N/n2c(C)nc3ccccc3c2=O)cc1`, the inhibition was 66.8% (active).

For the molecule `CCOc1ccc(C(Nc2cccnc2)c2cc(Cl)c3cccnc3c2O)cc1` (stereo not drawn), the inhibition was -212%.

For `Oc1ccccc1N=Cc1c(O)ccc2ccccc12`, the inhibition is 56.9% (active).

Regarding `CC(C)CNC1=CC(=O)CC(c2ccco2)C1` (stereo not drawn), the inhibition is 0.4%.

Take `Cc1ccc(-c2cc(C(=O)N/N=C/c3ccc([N+](=O)[O-])o3)c3ccccc3n2)o1`: the inhibition is 30.3%.

Take `Cn1c(C(=O)N2CCN(C(=O)c3ccco3)CC2)cc2c(=O)n3ccccc3nc21`: the inhibition is -14.7%.

For `O=C(NC1(O)C(=O)c2ccccc2C1=O)c1ccccc1`, the inhibition was 101% (active).

Take `O=C(O)CCCN1C(=O)/C(=C/c2cn(-c3ccccc3)nc2-c2cccs2)SC1=S`: the inhibition was 76% (active).

For the molecule `Cc1ccc(C)c(S(=O)(=O)Nc2cc(SCC(=O)O)c(O)c3ccccc23)c1`, the inhibition is 51.2% (active).

Consider `Brc1ccc(OCCN2CCOCC2)cc1`, for which the inhibition was 13.4%.

As for `CCCCOc1ccc(CSc2ncn[nH]2)cc1`, the inhibition is 3.3%.

Consider `COCCn1nnnc1C(c1cc2ccc(OC)cc2[nH]c1=O)N1CCc2ccccc2C1` (stereo not drawn), for which the inhibition was 4.8%.

As for `CCc1c(C)c2cc(Cl)c(O)c(CN(C)C)c2oc1=O`, the inhibition is 14.3%.

Take `CC(C)CC(=O)Nc1ccc(C(=O)Cn2nc(C(=O)O)c3ccccc3c2=O)cc1`: the inhibition is 36%.

`Nc1ccc2nc(-c3ccccc3)sc2c1`: the inhibition was -1.4%.

As to `CCOc1ccc(N2CC(C(=O)NCc3ccc(F)cc3)CC2=O)cc1` (stereo not drawn), the inhibition is 6.3%.

With `O=[N+]([O-])c1ccc(-c2ccc(C=Nc3cccc4ccccc34)o2)cc1`, the inhibition was 58.3% (active).

As to `Cc1ccccc1N=Cc1cc2c(cc1[N+](=O)[O-])OCO2`, the inhibition was 43.9% (active).

Turning to `COc1cccc(/C=N/NC(=O)C(=O)N/N=C/c2cccc(OC)c2O)c1O`, the inhibition was 98.6% (active).

`CCOC(=O)c1sc(NC(=O)c2cccc(S(=O)(=O)N3CCc4ccccc43)c2)c(C#N)c1C`: the inhibition was 33.4%.

For the molecule `COc1ccccc1NC(=O)CSc1ccc2nnc(-c3ccccn3)n2n1`, the inhibition is 14.2%.

In the case of `O=C(N/N=C/c1ccc(O)c2ncccc12)c1cccc(Br)c1`, the inhibition was 65.3% (active).

Consider `C#CCOc1ccc(/C=C2/C(=O)N(c3cccc(C(=O)O)c3)N=C2C)cc1OC`, for which the inhibition is 55.9% (active).

As to `CCN(CC)S(=O)(=O)c1ccc(C)c(NC(=O)CSc2ncc(C(F)(F)F)cc2Cl)c1`, the inhibition is 11.7%.

In the case of `COc1ccc(CCNC(=O)c2ccc3nc(-c4ccco4)c(-c4ccco4)nc3c2)cc1OC`, the inhibition is 73.3% (active).

Regarding `Cc1ccc(C2C(C#N)=C(N)N(c3cccnc3)C3=C2C(=O)CCC3)s1` (stereo not drawn), the inhibition was 16.8%.

For `CCCCCCCC1(C)NC(=O)N(CC(=O)Nc2cc(C)on2)C1=O` (stereo not drawn), the inhibition was 2.5%.

Consider `Nc1ccc2nn(-c3cccc4ccccc34)nc2c1`, for which the inhibition is 43.5% (active).

Consider `Cc1cc2c(N)cccc2nn1`, for which the inhibition is 101% (active).

Regarding `COCCn1c(N)c(C(=O)NCC2CCCO2)c2nc3ccccc3nc21` (stereo not drawn), the inhibition is 42.3% (active).

For the molecule `CN(C)/C=N/c1nc2nccc(-c3ccc(F)cc3)n2n1`, the inhibition was 1.6%.

Regarding `O=c1[nH]cc(I)cc1I`, the inhibition is 8.4%.

In the case of `CCOc1ccc2c(c1)C(NC(C)=O)C(=O)N2CCN1CCOCC1` (stereo not drawn), the inhibition is 95.9% (active).

Consider `Oc1ccc2ccccc2c1C=NCc1cn2ccsc2n1`, for which the inhibition is 42.5% (active).

For `Cc1ccc(-n2c(-c3cc(-c4ccco4)[nH]n3)n[nH]c2=S)c(Br)c1`, the inhibition was 57% (active).

With `COc1ccc2oc(=O)c(C(=O)NCC3CCCO3)cc2c1` (stereo not drawn), the inhibition was -13.9%.

For `Cn1cc2ccc(N)cc2n1`, the inhibition was -18.5%.

With `c1ccc2c3c(cc(N4CCOCC4)c2c1)OC1(N2CCOCC2)CCCCC1O3` (stereo not drawn), the inhibition was 92% (active).

As to `Cc1ccc(S(=O)(=O)c2cc3c(=O)n4ccccc4nc3n(Cc3ccco3)c2=N)cc1C`, the inhibition was 45.2% (active).

Turning to `O=c1oc2ccccc2c(Nc2cccc3cccnc23)c1[N+](=O)[O-]`, the inhibition was 7.5%.

Regarding `O=C(CN1C(=O)CSC1=O)Nc1ccc(C(=O)O)cc1`, the inhibition was -7.6%.

Turning to `COc1ccc2c(c1)CC/C(=C\C=C\c1ccccc1)C2=O`, the inhibition was 31.7%.

On to `COc1ccccc1/C=C/C=N/NC(=O)c1cc(-c2ccco2)[nH]n1`, for which the inhibition is 60.4% (active).

`O=C(CSc1ccc(Br)c2cccc(Cl)c12)Nc1ccc(S(=O)(=O)Nc2nccs2)cc1`: the inhibition is 101% (active).

As for `COc1ccc(Br)cc1C1CC(=O)N2CN(Cc3ccccc3)CSC2=C1C#N` (stereo not drawn), the inhibition was 29.1%.

With `O=[N+]([O-])c1cc2c(cc1CN1CCN(CCOCCO)CC1)OCO2`, the inhibition is 12.3%.

On to `COc1ccc(NC(=S)Nc2cccc3ccccc23)cc1OC`, for which the inhibition was 10.7%.

`Cc1ccc(-n2nc(C)c3c2OC(N)=C(C#N)C3c2ccoc2)cc1` (stereo not drawn): the inhibition is 69% (active).

As for `CCOC(=O)N1CCC(c2cc(=O)n(-c3ccccc3)[nH]2)CC1`, the inhibition was 16.1%.

With `O=C(O)c1cc2cccc(S(=O)(=O)N3CCOCC3)c2cc1O`, the inhibition is -21.6%.

Turning to `O=C(O)c1ccc(C(=O)Nc2cccc3ccccc23)c(C(=O)O)c1`, the inhibition was 12.5%.

As to `O=C(Cc1cc(=O)[nH][nH]1)N/N=C/c1cccc2ccccc12`, the inhibition is 47.2% (active).

On to `CC(=O)C1=C(O)C=C(c2ccco2)CC1c1ccco1` (stereo not drawn), for which the inhibition is 28.1%.

With `Cc1ccc(-c2cc(-c3ccccc3O)nc(N/N=C/c3cccnc3)n2)cc1`, the inhibition was 23%.

Take `O=C(NC(=S)Nc1c(Cl)ccc2nsnc12)c1ccco1`: the inhibition was 19.5%.

With `N#Cc1c(N)n(CCNC(=O)c2ccccc2)c2nc3ccccc3nc12`, the inhibition is 29.4%.

Turning to `N#Cc1ccc(-c2csc(NC(=O)/C=C/c3cccs3)n2)cc1`, the inhibition is 3.9%.

`COc1ccc2c(c1)C(C)=CC(C)(C)N2C(=O)Nc1ccccc1`: the inhibition is 38.7%.

With `Cc1ccc(NC(=O)Nc2cccn(Cc3c(F)cccc3Cl)c2=O)cc1`, the inhibition is 14.6%.

Take `Nc1c(N2CCOCC2)cc(Cl)c2nonc12`: the inhibition is -2.8%.

As for `Cc1nnc(Sc2cc(NCCCO)c([N+](=O)[O-])c3nonc23)s1`, the inhibition was 21.7%.

`COCCCNC(=O)c1c(N)n(-c2ccccc2)c2nc3ccccc3nc12`: the inhibition was -25.1%.

Consider `Oc1ccc(NCc2ccc(OCc3ccccc3)cc2)cc1`, for which the inhibition is 61.8% (active).

`Cc1oc2c(c(C)cc3oc(=O)c(CC(=O)NCC(=O)NCC(=O)O)c(C)c32)c1C`: the inhibition was -1.1%.

With `O=C(O)/C=C/C(=O)Nc1ccc(O)cc1`, the inhibition is 15.1%.

Take `Cc1[nH][nH]c(=O)c1C(c1ccc(-c2ccc(F)cc2)o1)c1c(C)[nH][nH]c1=O`: the inhibition was 59.6% (active).

`CC(C)N1CCC2(CC1)C(C#N)=C(N)NC(S)=C2C#N`: the inhibition is 26%.

Consider `O=C(Nc1cccnc1)c1cc2cc(Br)ccc2oc1=O`, for which the inhibition was 34.9%.

For `Cc1cccc2nc(-c3ccco3)c(Nc3ccc4c(c3)OCO4)n12`, the inhibition was 19.8%.

As for `NCCSc1c(-c2ccccc2)[nH]c2ccccc12`, the inhibition was 4.2%.

In the case of `O=C(CNc1cccc2ccccc12)N/N=C/c1ccc([N+](=O)[O-])o1`, the inhibition is 37.5%.

Take `COc1ccccc1/C=C/CN1CCN(c2ccccc2)CC1`: the inhibition is 29.6%.

Consider `N#Cc1c(N2CCN(c3ccc(F)cc3)CC2)nc(N)c2c(N)nc3c(c12)CC(=O)N3C1CC1`, for which the inhibition was 37.6%.

For the molecule `Cc1ccc(NC2=CC(=O)C(=O)c3ccccc32)cc1`, the inhibition was 100% (active).

For the molecule `CC(=O)c1ccc(NC(=S)Nc2cccc3ccccc23)cc1`, the inhibition is 7.1%.

As to `O=C1C=C(O)c2cccc(O)c2C1=O`, the inhibition is 39.2%.

For `COc1ccc2c(c1)Cc1sc(NC(=O)c3ccco3)nc1-2`, the inhibition was 40.3%.

Turning to `Cc1nn(-c2ccccc2)c2c1C(c1ccc(F)cc1)C(C#N)=C(N)O2` (stereo not drawn), the inhibition was 0%.

For the molecule `COc1ccccc1CCn1c(N)c(C#N)c2nc3ccccc3nc21`, the inhibition was 22.4%.

As to `CC1=NN(c2ccc(Br)cc2)C(=O)/C1=C/c1cccs1`, the inhibition was 59.4% (active).

On to `Brc1ccc(C2Nc3cccc4cccc(c34)N2)o1`, for which the inhibition is 69.5% (active).

On to `Fc1cccc(Cl)c1C1Nc2cccc3cccc(c23)N1`, for which the inhibition was 53.9% (active).

Turning to `C=CCc1cccc(/C=N/NC(=O)CNc2cccc3ccccc23)c1O`, the inhibition was 25.1%.

Regarding `Cc1ccc(C(=O)Nc2ccccc2C(=O)N2CCN(c3ccccc3)CC2)cc1`, the inhibition was -27.1%.

On to `CN(C)CCNS(=O)(=O)c1ccc2c3c(cccc13)C(=O)N2`, for which the inhibition was 15.4%.

For the molecule `FC(F)(F)c1ccccc1NC(=S)Nc1cccc2cnccc12`, the inhibition was 18.9%.

Turning to `CCn1c2ccccc2c2c3ncc4cccn4c3ccc21`, the inhibition was -74.8%.

With `Cc1ccc(C(=O)N[C@H](C(=O)Nc2cc(Cl)cc(Cl)c2)C(C)C)cc1`, the inhibition is -24.1%.

In the case of `O=S(=O)(Nc1ccc2c(c1)nc1n2CCN(Cc2ccccc2)C1)c1ccccc1`, the inhibition was -3.3%.

The values above are taken from PubChem BioAssay AID2018 (Sanford-Burnham Center for Chemical Genomics, 2009).
